High-throughput results as filed in PubChem.
An excerpt weighted towards active compounds, which were near 15% of everything screened.
ELG1 repair inh = inhibitors of ELG1-dependent DNA repair in HEK293T cells. HEK293T ELG1-luciferase reporter, luminescence, 16 h; DNA damage induced by 5-fluorouridine. Potency, µM (titrated, usually from 46.1 µM), without a hit: top-dose activity change, negative = inhibition, actives largely listed as inhibitors. 2.3% of 330,000 active; also: nearly all actives have a fitted effect of over 55% in size
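Quantitative HTS, concentration-response format. 2,000 cells/well co-treated with 5-fluorouridine and compound, 16 hr in 5% CO2 at 37 °C; ONE-Glo luminescence read after 30 min.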
RORgamma inh = ROR gamma (mouse) transcription inhibition; P51450; Drosophila S2 Gal4-RORgamma UAS-luciferase reporter, 20 h; Potency, µM (top dose mostly 53.6 µM), without a hit: at the top dose activity change, negative = inhibition, usual class: inhibitors; 5.4% of 310,000 active; AID 2551; also: nearly all actives have a fitted effect of over 60% in size
Target sequence (P51450 whole entry, looked up, the tested form may be a part): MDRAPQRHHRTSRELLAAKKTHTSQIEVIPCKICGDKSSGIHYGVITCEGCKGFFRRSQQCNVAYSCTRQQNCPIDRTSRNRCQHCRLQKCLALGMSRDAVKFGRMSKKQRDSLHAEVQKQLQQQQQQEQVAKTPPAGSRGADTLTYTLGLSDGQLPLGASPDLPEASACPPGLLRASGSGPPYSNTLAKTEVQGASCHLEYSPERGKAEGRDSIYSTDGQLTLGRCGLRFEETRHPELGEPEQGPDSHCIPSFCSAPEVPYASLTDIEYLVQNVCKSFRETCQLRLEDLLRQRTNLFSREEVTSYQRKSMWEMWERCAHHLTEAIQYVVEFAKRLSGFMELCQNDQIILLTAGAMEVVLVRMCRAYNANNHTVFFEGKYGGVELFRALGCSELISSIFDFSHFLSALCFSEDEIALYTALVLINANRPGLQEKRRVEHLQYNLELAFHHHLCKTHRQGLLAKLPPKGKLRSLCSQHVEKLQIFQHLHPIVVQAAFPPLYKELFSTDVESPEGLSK
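Compounds are pin-transferred onto Drosophila Schneider cells expressing a copper-inducible Gal4–ROR gamma transactivation domain fusion. After 1 hr, copper sulfate is added to 700 uM final; luciferase is read 20 hr later.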
DT40 TDP1 CPT = growth inhibition of DT40 Tdp1-/-;hTDP1 cells with camptothecin (screen for TDP1 inhibitors) | chicken DT40 Tdp1-/-;hTDP1 cells + 20 nM CPT, ATP luminescence, 48 h | Potency, µM (top dose mostly 46.2 µM), for inactives: at the top dose activity change, negative = growth inhibition, most hits filed as inhibitors | 12% of 420,000 active | AID 686979; also: nearly all actives have a fitted effect of over 55% in size
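Chicken DT40 Tdp1-/- cells complemented with human TDP1, 400 cells/well, exposed to compounds plus 20 nM camptothecin for at least 48 h at 37 C; viability read as ATP content by CellTiter-Glo luminescence.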
VP16 counter = Gal4-VP16 reporter inhibition counter-screen. Drosophila S2 Gal4-VP16 UAS-luciferase, luminescence, 20 h. Potency, µM (highest dose often 53.6 µM), for inactives: at the top dose activity, negative = inhibition, usual class: inhibitors. 3.5% of 310,000 active. AID 2546;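 also: Gal4-VP16 expression switched on by copper sulfate through the metallothionein promoter; nearly all actives have a fitted effect of over 50% in size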
DT40 TDP1 no CPT = qHTS for Inhibitors of human tyrosyl-DNA phosphodiesterase 1 (TDP1): qHTS in cells in absence of CPT | DT40 Tdp1-/- hTDP1 cells, no CPT, ATP luminescence, 48 h | Potency, µM (top dose mostly 46.2 µM), for inactives: top-dose activity change, negative = growth inhibition, most hits filed as inhibitors | 15% of 420,000 active; also: nearly all actives have a fitted effect of over 55% in size
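No-CPT arm: Tdp1-/-;hTDP1 DT40 cells (400/well) plus compounds, incubated ≥48 hr at 37 °C. Readout CellTiter-Glo luminescence.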
ALOX12 inh = inhibitors of human 12S-lipoxygenase ALOX12. P18054. purified 12hLO, xylenol orange hydroperoxide absorbance. Potency, µM (titrated, usually from 108 µM), for inactives: at the top dose activity change, negative = inhibition, actives largely listed as inhibitors. 1.1% of 580,000 active
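Purified human 12hLO at 150 nM in 25 mM Hepes, 0.01% Triton X-100, pH 7.0, preincubated 15 min at room temperature with compound. Reaction started with 40 uM arachidonic acid, 30 min at room temperature. Hydroperoxide measured by Fe-xylenol orange, 573/405 nm absorbance ratio.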
* marks the source's active call; other numbers are inactive results; i = inactive; ? = inconclusive; · = no result given; [ ] = remark or other dose. Calls follow the shape of the dose curve; as a rule, active = well fitted curve in the direction sought with a large enough effect; inconclusive = small, poorly fitted or top-dose-only effect, or another doubt; inactive = no such curve, though single readings can be large; an effect the other way counts as inactive or inconclusive. % is scaled to controls: 0 for no effect and ±100 for the full control effect; potency is read from the fitted curve at half-maximal effect.

SMILES	ELG1 repair inh	RORgamma inh	DT40 TDP1 CPT	VP16 counter	DT40 TDP1 no CPT	ALOX12 inh
COc1cccc(-c2cnc3c(NC=O)cc(-c4cc(C)c(O)c(C)c4)cn23)c1	·	·	3.7µM*	·	4.6µM*	?
CSc1ccc(NC(=O)Nc2cc(C)ccn2)cc1	?	8.9µM*	2%	?	-8%	-19%
Cn1c(=O)n(-c2ccc(C(C)(C)C#N)cc2)c2c3cc(-c4cnc5ccccc5c4)ccc3ncc21	·	·	0.25µM*	·	0.05µM*	-28%[57.4 µM]
COc1ccc(CCNC(=O)CSCc2cnn(-c3ccccc3)c2-n2cccc2)cc1OC	·	·	·	·	·	-9%
O=C(COc1ccc(Cl)cc1Br)N1CCN(S(=O)(=O)c2ccccc2)CC1	?	3%	?	1%	?	-9%
CC(C)Cn1c(N)c(C(=O)COC(=O)c2ccccc2C(=O)c2ccccc2)c(=O)n(C)c1=O	16µM*	·	16µM*	·	9.2µM*	3%
NC(=S)n1[nH]c(-c2ccc([N+](=O)[O-])cc2)c(N=Nc2cccc([N+](=O)[O-])c2)c1=O	3.3µM*	0.63µM*	?	2.5µM*	?	?
Cc1cc(C(=O)NC2CCCC2)c2c(C3CCNC3)noc2n1 (configuration not stated)	·	·	·	·	·	5%[6.33 µM]
COc1ccc(OC)c(CCNC(=O)c2csc3c2CCCCC3)c1	·	·	?	·	?	-14%
CCOC(=O)c1cc2n(n1)CC(C)(C(=O)NC1CCCC1)N(CCc1cccs1)C2=O (configuration not stated)	·	·	·	·	·	-11%
F[C@@H]1CN(C2CCC2)C[C@@H]1OCc1nc2ccccc2o1	·	·	·	·	·	12%[176 µM]
COc1ccccc1CN=Cc1[nH]c2ccc(Br)c(Cl)c2c1O	8%	-101%	?	11µM*	?	?
Nc1[nH]c(C(=O)c2ccccc2)c(-c2ccccc2Br)c1C(=O)NCc1ccc(-c2ccccc2)cc1	·	·	23µM*	·	12µM*	-4%
CC(=O)NC(NC(C)=O)C(=O)c1ccccc1	·	·	·	·	·	11%
Cc1cccc(NC(=O)NCc2ccc3c(c2)cc(C)n3C)c1	-7%	-16%	?	?	-24%	?
CC(=O)C[C@H]1c2cc(F)cc(F)c2S(=O)(=O)N1C1CCN(Cc2ccccc2)CC1	·	·	5.6µM*	·	4µM*	·
CCOc1ccc(NC(=O)c2c(Nc3ccc(OC)cc3OC)sc(C(=O)c3ccc(Cl)cc3)c2N)cc1	·	·	12µM*	·	13µM*	-5%
Cc1cccc(Cn2c(-c3cccs3)nc3ccccc32)c1	·	·	-21%	·	?	6%
Cc1ccccc1NC(=O)c1c(C)oc2ccc(O)c(CN3CCCCCC3)c12	·	·	23µM*	·	21µM*	-23%
CCN(c1ccccc1)C(CNS(=O)(=O)c1ccccc1)c1ccccc1 (configuration not stated)	·	·	18µM*	·	?	?
Cc1ccc(Nc2c(-c3c[nH]c4ccccc34)nc3cc(C)ccn23)cc1	·	·	23µM*	·	23µM*	?
CC(=O)N1CCCc2cc(S(=O)(=O)NCc3ccc(C)cc3)ccc21	-3%	-10%	?	-6%	13µM*	-7%
COCCOCCCNC(=O)c1ccc2nc(C)c(C)nc2c1	·	·	·	·	·	-1%
COc1ccc(CCNc2ccc(C(CC(N)=O)NC(=O)Cc3cccc4ccccc34)cc2[N+](=O)[O-])cc1 (configuration not stated)	2%	-13%	23µM*	-5%	?	0%
O=S(=O)(c1cccc(Cl)c1)N1CCN(Cc2coc(-c3cccs3)n2)CC1	·	·	·	·	·	-28%
SMILES	ELG1 repair inh	RORgamma inh	DT40 TDP1 CPT	VP16 counter	DT40 TDP1 no CPT	ALOX12 inh
CN1C(=O)CCCCC1C(=O)NCCc1c[nH]c2ccccc12 (configuration not stated)	·	·	·	·	·	-14%
CCOCCn1c(N2CCN(Cc3ccc(C)cc3)CC2)nc2c1c(=O)[nH]c(=O)n2C	·	·	·	·	·	29%
CC(C)C[C@@H](CN1CCC[C@@H]1CN1C(=S)NC[C@@H]1Cc1ccccc1)N1C[C@H](Cc2ccc(O)cc2)N(CC2CCCCCC2)C1=S	·	·	13µM*	·	18µM*	-26%
O=C(Cc1noc(C(=O)NCc2ccncc2)n1)Nc1cccc2ncccc12	·	·	·	·	·	8%
COc1cccc(-c2cnc3c(NC=O)cc(-c4ccc(S(C)(=O)=O)cc4)cn23)c1	·	·	18µM*	·	16µM*	0%
COc1ccc(Oc2nc3c(c(=O)n(C)c(=O)n3C)n2Cc2ccc(Cl)cc2Cl)cc1	·	·	?	·	21µM*	-21%
O=C(Nc1cccc(C(=O)N2CCCc3ccccc32)c1)c1ccccc1	-30%	-75%	?	?	21µM*	0%
COc1ncccc1CNC[C@H]1Cn2c(-c3ccc(F)cc3)cnc2CO1	·	·	·	·	·	46%[176 µM]
COc1nc(N(C)C)nc(-n2cnc(SCc3ccccc3)n2)n1	·	·	·	·	·	-23%
CCCCN(C(=O)c1ccc(-c2ccc(Cl)cc2)o1)c1c(N)n(CCCC)c(=O)[nH]c1=O	-1%	·	?	·	?	?
O=C1N[C@@H](c2ccccc2)COC(=O)[C@H](Cc2ccc(F)cc2)CC/C=C/C[C@@H]1CC(=O)N(CCO)Cc1ccccc1	?	·	?	·	16µM*	-13%
Cc1cccc(NC(=O)CN2CCN(Cc3csc(-c4ccccc4)n3)CC2)c1C	·	·	·	·	·	-15%
COc1ccc(CNC(=O)c2cnn(-c3ccc(C)cc3)c2-n2cccc2)cc1OC	·	·	?	·	16µM*	-16%
COc1cccc(/C=C/c2nc3ccccc3s2)c1OC(C)C	·	·	·	·	·	3%
C#CCN(C[C@H]1[C@H](OC(=O)NCc2ccco2)[C@H](OC(=O)NCc2ccco2)C[C@H]2C(=O)N(c3ccccc3)C(=O)[C@@H]12)S(=O)(=O)c1ccc(C)cc1	·	·	2%	·	?	-3%
Cc1cc(C)cc(N2C(=O)CCSC23C(=O)N(Cc2ccccc2)c2ccccc23)c1 (configuration not stated)	·	·	5.8µM*	·	5.8µM*	-7%
Cc1ccc(NC(=S)NCc2ccco2)c(C)c1	10%	16µM*	?	?	?	75%
N#Cc1ccccc1-c1ccc2ncnc(NCc3ccccc3)c2c1	·	10%	?	-7%	?	?
Clc1cccc(-c2cccc3nccn23)c1	·	·	23µM*	·	21µM*	?
